Data from PubChem BioAssay (NCATS).
Some of the results follow. Results filed as inconclusive are left out. Activity calls are given as the source filed them. The call rests on the fitted dose curve; in most records, active means well fitted inhibition curve with a large enough effect; inconclusive means small, poorly fitted or top-dose-only effect; inactive means flat fitted curve, though single readings scatter.

Each compound was assayed against Fructose-bisphosphate aldolase (Giardia intestinalis (strain ATCC 50803 / WB clone C6)) (UniProt A8B2U2) (assay: qHTS Assay for Inhibitors of Fructose-1,6-bisphosphate Aldolase from Giardia Lamblia: Primary screen confirmation (AID 2787;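 further: aldolase product measured through coupled diaphorase step turning resazurin into fluorescent resorufin; nearly all actives have a fitted effect of over 45% in size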)). Settings: purified Giardia aldolase enzyme activity; series mostly up to 57.5 µM; activity change, negative = inhibition: at the top concentration.
Source text: NIH Chemical Genomics Center [NCGC]
NIH Molecular Libraries Probe Production centers Network [MLPCN]
Assay Provider: Osnat Herzberg, University of Maryland
The objective of this project is to obtain compounds that inhibit Giardia lamblia growth. G. lamblia is a human pathogen which afflicts impoverished nations; it is the most common cause of outbreaks of diarrhea in the United States. During the course of our study of potential drug targets in Giardia, we have identified the Class II (Zn2+ functions in electrophilic catalysis) fructose-1,6-bisphosphate aldolase (FBPA) as an excellent candidate for drug targeting. FBPA is a key glycolytic pathway enzyme, essential for G. lamblia survival. The human FBPA belongs to the Class I aldolases, which have a different substrate binding site structure and a radically different catalytic mechanism (employing a lysine-Schiff base intermediate). Therefore, affinity-based or mechanism-based inhibitors of the Giardia FBPA are expected not to interfere with the catalytic function of the human FBPA.
A glyceraldehyde-3-phosphate dehydrogenase/triose phosphate isomerase/NAD/arsenate coupled assay was adapted to the 1536-well HTP format for use in the primary screen. This was done by coupling it to a diaphorase/resazurin/resorufin reaction that can be monitored by fluorescence (excitation, 544 nm; emission, 590 nm). Compounds identified in this screen will be further evaluated by coupling the glycerol-3-phosphate/triose phosphate isomerase/NADH assay to a phenazine methosulfate/tetranitroblue tetrazolium color reaction. False positives due to the dehydrogenases and diaphorase inhibition will be eliminated, and selectivity assay will triage inhibitors of mammalian triose phosphate isomerase and the Class I FBPA. G. lamblia FBPA inhibitors identified by the in vitro analyses will be examined for growth inhibition of Giardia trophozoites, and for cytotoxicity in human cells.
The present assay was used to confirm hits from the primary screen.
Step,Parameter,Value,Description
1,Enzyme reagent,2 uL,40 nM FBPA w/ 30uM ZnCl2
2,Compound,23 nL,3.68 nM-57.5 uM final concentration
3,Time,10 min,RT Incubation
4,Substrate/detection Reagent,2 uL,Substrate + enzyme coupling system + AmpLite Red kit
5,Time,20 min,RT Incubation
6,Detector,525 nm/598 nm (Fluorescence),ViewLux Fluorescence Read (Read 1)
1,Medium-binding black solid-bottom Kalypsys plates. FRD or Kalypsys dispenser, 2 uL of FBPA enzyme. Bottle kept at 4C.
2,Compound Library (10 mM ,1:5 dilution). Pin-transferred for a [final] range of 3.68 nM-57.5 uM.
4,FRD or Kalypsys dispenser, 2 uL of reaction mixture. Bottle kept at 4C and covered in foil to protect from light.
6,ViewLux Protocol 1194; Excitation filter wheel A (525/20 Pol; BODIPY TMR FP), Emission filter wheel B (598/25 S; BODIPY TMR FP S).
Keywords: Fructose-bisphosphate aldolase, FBPA , Giardia lamblia , Giardia, HTS, Inhibitors
On the % scale 0 is the no-effect control and ±100 the full control effect.

Sequence of Fructose-bisphosphate aldolase (Giardia intestinalis (strain ATCC 50803 / WB clone C6)) (A8B2U2 whole entry, looked up): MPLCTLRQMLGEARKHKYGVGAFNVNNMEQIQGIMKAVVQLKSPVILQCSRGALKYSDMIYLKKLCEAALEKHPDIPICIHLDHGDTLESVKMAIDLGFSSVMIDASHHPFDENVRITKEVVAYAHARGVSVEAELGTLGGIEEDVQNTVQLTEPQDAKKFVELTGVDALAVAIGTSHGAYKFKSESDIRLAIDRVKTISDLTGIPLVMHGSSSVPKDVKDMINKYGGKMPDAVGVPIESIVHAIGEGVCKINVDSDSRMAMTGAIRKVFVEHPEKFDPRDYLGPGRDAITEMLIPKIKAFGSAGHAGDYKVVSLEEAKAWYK

Activity change, negative = inhibition, inactive:
CN1C(=O)/C(=C\c2ccc(-c3ccccc3)o2)SC1=S -5.06%
O=C(CN1CCN(Cc2ccccc2)CC1)Nc1ccc(F)c(F)c1 -1.29%
COc1ccc(N=Nc2c(-c3ccc(OC)cc3)[nH]oc2=O)cc1 -5%
O=C(CSc1cccc[n+]1[O-])c1ccc(-c2ccccc2)cc1 1.49%
Cc1cnc(NC(=O)c2ccccn2)s1 -2.43%
O=C(Nc1ccccc1Cl)O/N=C(/c1ccccc1)c1ccccn1 -7.81%
O=[N+]([O-])c1cc([N+](=O)[O-])c2cccnc2c1O -10.8%
Cc1cc(C)c2c(=O)[nH]c(SCC(=O)Nc3ccc(Br)cc3)nc2n1 6.84%
Cc1ccc(C(=O)Nc2nnc(C3=COCCO3)o2)cc1C -3.19%
CSc1n[nH]c(=S)n1N -12.2%
Cc1cccc(-c2nnc(SCC(=O)O)n2Cc2ccccc2)c1 1.71%
Cc1nnc(N/N=C/c2ccccn2)[nH]c1=O -13.9%
Cc1cc(C)n(-c2ccc(Cl)c(C(=O)O)n2)n1 0.101%
C=C(C)CNC(=S)N/N=C/c1ccccc1OCC(=O)O 1.59%
COc1ccc(CN2CCN(Cc3ccc(OC)c(OC)c3OC)CC2)cc1 -11.3%
CCN(CC(=O)Nc1ccc(S(=O)(=O)N2CCCC2)cc1)CC(=O)Nc1cccc(OC)c1 5.79%
Clc1cccc(CN2COc3c(cc(Cl)c4cccnc34)C2)c1 -18.2%
Cc1ccc(S(=O)(=O)NNC(=S)NC(C)(C)C)cc1 4.36%
Cc1cc(C)nc(N/N=C/c2ccc([N+](=O)[O-])o2)n1 -14.8%
CN1CCN(CCCCOc2ccccc2-c2ccccc2)CC1 0.01%
O=C(Nc1nnc(-c2ccco2)o1)c1ccc(S(=O)(=O)N2CCOCC2)cc1 7.15%
COc1ccc(C(=O)NC(=S)N2CCCCC2c2cccnc2)cc1OC (stereo not given) 5%
Cn1c(=O)[nH]c(=O)c2c1[nH]c(=S)n2Cc1ccccc1 -3.25%
CC(C)(c1ccccc1)c1ccc(OCCN2CCCC2)cc1 0.817%
COc1ccccc1CN1CCN(Cc2cc(OC)c(OC)cc2OC)CC1 0.82%
Cc1csc(NC(=O)CN2CCCCCC2)n1 2.62%
CCc1ccc2c(c1)C1(NN=C(c3ccccc3)S1)C(=O)N2 (stereo not given) 7.54%
Cc1ccc(OCCCCc2c(C)n[nH]c2C)cc1 -7.21%
COc1cc(CN2CCN(Cc3ccc(C)cc3)CC2)c([N+](=O)[O-])cc1OC -8.67%
O=c1nc(N/N=C/c2ccco2)cn[nH]1 7.99%
O=C(O)Cn1c(Cc2ccccc2)nc2ccccc21 11.6%
O=[N+]([O-])c1ccc2nc(-c3ccccn3)[nH]c2c1 -17.5%
Oc1ccc2ccccc2c1N=Nc1nccs1 -16.3%
C=CCc1cc(C)ccc1OCCCn1ccnc1 -4.57%
CN1CCCc2cc(C#N)c(=O)[nH]c21 -24%
CNC(=S)N/N=C/c1ccc(N2CCOCC2)s1 -10.7%
COCCN(C(=S)Nc1ccccc1OC)C1CCN(C(C)C)CC1 3.8%
CCS(=O)(=O)c1cc([N+](=O)[O-])c(Sc2ccccc2N)s1 11.1%
Cc1nc2ccc(NC(=S)N3CCC(C)CC3)cc2nc1C -29.8%
COc1ccc(Cl)cc1C(=O)NNC(=O)c1nc2nc(C)cc(C)n2n1 15%
